The campaign covered roughly 2,300 compounds. About 1,100 (48%) were called active. So high a share suggests a set chosen from earlier hits. The list shows a part of the results. Measured potencies and affinities stand elsewhere. A number with no mark means an inactive call. No rule for the calls is given here.
Test: S. typhi counter-screen signal inhibition – fluorescence, 4 h, counter-screen for PhoP regulon inhibitor project, dose response (AID 2384)
Details: S. typhi GFP reporter counter-screen; series mostly up to 150 µM
For `COC(=O)C1=C(C)N(Cc2ccco2)C(=O)N[C@H]1c1ccc(Br)cc1`, the inhibition was “inactive”. For `COC(=O)C1=C(C)N(CC2CC2)C(=O)N[C@H]1c1ccc(Br)cc1`, the inhibition was “inactive”. In the case of `CC(C)CC(c1nnnn1Cc1ccco1)N1CCN(c2cccc(Cl)c2)CC1` (centres undefined), the inhibition was “inactive”. With `CCCC(C(=O)NCC1CCCO1)N(Cc1ccco1)C(=O)CNS(=O)(=O)c1ccc(F)cc1` (centres undefined) the inhibition was “inactive”. In the case of `Cc1c(C2(O)C(=O)Nc3ccc(F)cc32)c(=O)n(-c2ccccc2)n1C` (centres undefined), the inhibition was “inactive”. For `Nc1nn2cc(-c3ccccc3)nc2c2ccccc12`, the inhibition was “inactive”. In the case of `Nc1nc2ccccc2cc1-c1cccs1`, the inhibition was “inactive”. In the case of `Nc1ccc(N=Nc2ccccc2)c(N)n1`, the inhibition was “inactive”. For `Cc1ccc(CN2C3=NCCN3c3ccccc32)cc1`, the inhibition was “inactive”. For `Cc1cccc(CN2C3=NCCCN3c3ccccc32)c1`, the inhibition was “inactive”. For `O=C(COc1ccc(Cl)cc1)N1CCCCC1`, the inhibition was “inactive”. In the case of `O=C(CSc1ccc(Cl)cc1)c1ccco1`, the inhibition was “inactive”. For `CC(C)(C)NC(=O)/C=C/c1ccc(C(F)(F)F)cc1`, the inhibition was “inactive”. For `CC(=O)C1C(c2ccc(OC(F)F)cc2)NC(=O)NC1(O)C(F)(F)F` (centres undefined), the inhibition was “inactive”. For `c1ccc2c(SCc3cn4ccccc4n3)nncc2c1`, the inhibition was “inactive”. In the case of `O=C(Cn1c(C(F)(F)F)nc2ccccc21)NCCCN1CCOCC1`, the inhibition was “inactive”. In the case of `Cc1cccc(N(C(=O)CCC(=O)Nc2ccccn2)C(C(=O)NC(C)C)c2ccc(O)cc2)c1` (centres undefined), the inhibition was “inactive”. In the case of `CC(C(=O)NC1CCCCC1)N1CCN(C)CC1` (centres undefined), the inhibition was “inactive”. With `O=C(CCS(=O)(=O)c1ccccc1)Nc1ccc2c(c1)C(=O)NC2=O` the inhibition was “inactive”. For `CCCCCCNC1=NCCS1`, the inhibition was “inactive”. With `CC(=O)Cc1nsc(NC(=O)c2csc3c2CCCC3)n1` the inhibition was “inactive”. With `C[N+](C)(CCCCCC[N+](C)(C)CCCN1C(=O)c2cccc3cccc(c23)C1=O)CCCN1C(=O)c2cccc3cccc(c23)C1=O` the inhibition was “inactive”. For `CCn1c(=N)n(CC(=O)c2ccc(OC)cc2)c2ccccc21`, the inhibition was “inactive”. For `CCOC(=O)CNC(=O)Cn1c(C)cc2ccccc2c1=O`, the inhibition was “inactive”. With `Cc1ccc(-n2c(=O)c3sccc3n(CC(=O)NC3CCCCC3)c2=O)cc1` the inhibition was “inactive”. For `COc1ccc(/C=N/NC(=O)c2cc3c(OC)ccc(OC)c3[nH]2)cc1O`, the inhibition was “inactive”. With `O=C(CSc1nnc(-c2cccnc2)n1Cc1ccco1)c1ccc2ccccc2c1` the inhibition was “inactive”. For `Cc1cc(NCCCn2ccnc2)n2ncc(-c3ccccc3)c2n1`, the inhibition was “inactive”. For `Cc1cc(C)nc(SCC(=O)NCc2ccco2)n1`, the inhibition was “inactive”. For `Cc1ccccc1Cn1c(=O)n(CCCC(=O)NCc2ccco2)c(=O)c2ccccc21`, the inhibition was “inactive”. In the case of `COc1ccccc1NC(=O)Cn1c(=O)n(CCc2c[nH]c3ccccc23)c(=O)c2cccnc21`, the inhibition was “inactive”. With `COc1ccc(CNCCc2c[nH]c3ccccc23)c(OC)c1C` the inhibition was “inactive”. For `CCOC(=O)Cn1c(=O)oc2cc(S(=O)(=O)NCC3CCCO3)ccc21` (centres undefined), the inhibition was “inactive”. With `Cc1ccc(N2CC(C(=O)OCc3ccccc3F)CC2=O)cc1` (centres undefined) the inhibition was “inactive”. With `C=C(C)Cn1c(SCC#N)nc2ccccc2c1=O` the inhibition was “inactive”. For `Cc1cc(C(F)F)n2nc(C(=O)Nc3cc(C)on3)nc2n1`, the inhibition was “inactive”. In the case of `CCc1nc(C)ccc1OCC(=O)N(CC)CC`, the inhibition was “inactive”. For `CNS(=O)(=O)c1cccc(C(=O)OCc2cc(=O)oc3c(C)c(O)ccc23)c1`, the inhibition was “inactive”. In the case of `[O-][n+]1onc2c1CCc1[nH]c(-c3ccccc3)nc1-2`, the inhibition was “inactive”. With `CN(C)C(/C=C/Nc1ccc(F)cc1F)=C(C#N)C#N` the inhibition was “inactive”. In the case of `CC(=O)Nc1cccc(NS(=O)(=O)Cc2ccc(Cl)cc2)c1`, the inhibition was “inactive”. For `CC(=O)Nc1cccc(NC(=O)Nc2ccc(C)c(Cl)c2)c1`, the inhibition was “inactive”. With `O=C(Cn1c(=O)oc2ccccc21)N1CCN(c2ccc(N3CCOCC3)nn2)CC1` the inhibition was “inactive”. In the case of `CCn1c(SCC(=O)Nc2oc(-c3ccccc3)c(-c3ccccc3)c2C#N)nnc1-c1ccco1`, the inhibition was “inactive”. In the case of `O=C(O)Cn1c(=O)c2c3c(sc2n(Cc2ccccc2F)c1=O)CCCC3`, the inhibition was “inactive”. In the case of `O=C1CCCC(=O)N1c1ccc(N2CCOCC2)c([N+](=O)[O-])c1`, the inhibition was “inactive”. For `Cc1cc(N2CCCCC2)c(F)cc1[N+](=O)[O-]`, the inhibition was “inactive”. For `Cc1cnc(NC(=O)CN2C(=O)C3CC=CCC3C2=O)s1` (centres undefined), the inhibition was “inactive”. In the case of `O=C(Nc1ccccc1)c1ccc2nsnc2c1`, the inhibition was “inactive”. In the case of `Cc1ccccc1N1C(N)=NC(N)=NC1(C)C`, the inhibition was “inactive”. With `COC(=O)C(NC(C)=O)(Nc1nc2c(s1)CCCC2)C(F)(F)F` (centres undefined) the inhibition was “inactive”. With `Cc1[nH]c2ccccc2c1/C=C/c1nc2ccccc2c(=O)[nH]1` the inhibition was “inactive”. In the case of `CCOC(=O)CSc1nc(-c2ccccc2)nc2ccccc12`, the inhibition was “inactive”. With `c1ccc2oc(-c3csc(NCC4CCCO4)n3)cc2c1` (centres undefined) the inhibition was “inactive”. In the case of `COc1ccc(Nc2nnc(SCC3CCCO3)s2)cc1` (centres undefined), the inhibition was “inactive”. With `COc1ccc(CCn2c(=N)c(C(=O)NCC3CCCO3)cc3c(=O)n4ccccc4nc32)cc1` (centres undefined) the inhibition was “inactive”. With `COc1ccc(Cn2c(=N)c(C(=O)NCC3CCCO3)cc3c(=O)n4ccccc4nc32)cc1` (centres undefined) the inhibition was “inactive”. With `COc1ccccc1Nc1nc(NCC2CCCO2)c2ccccc2n1` (centres undefined) the inhibition was “inactive”. With `O=S(=O)(c1ccccc1)c1nc(-c2cccs2)oc1NCC1CCCO1` (centres undefined) the inhibition was “inactive”. For `CC(=O)c1cccc(CN2CCN(C3CCCC3)C(CCO)C2)c1` (centres undefined), the inhibition was “inactive”. With `CCCC1(c2ccccc2)NC(=O)N(CC(=O)Nc2ccccc2C(F)(F)F)C1=O` (centres undefined) the inhibition was “inactive”. With `O=C(NCC1CCCO1)c1cc2ccccc2oc1=O` (centres undefined) the inhibition was “inactive”. In the case of `Cc1cccn2c(=O)c3cc(C(=O)NCC4CCCO4)c(=N)n(C4CCCC4)c3nc12` (centres undefined), the inhibition was “inactive”. For `Cc1oc2nc(SCCCC(=O)NCCCO)nc(N)c2c1C`, the inhibition was “inactive”. For `Cc1c(C(=O)O)c(-c2ccccc2)nn1-c1ccccc1`, the inhibition was “inactive”. For `CCN(CC)C(=O)CNC(=O)Cc1ccc(Cl)cc1`, the inhibition was “inactive”. For `O=C1c2ccccc2C(=O)N1CCCP(=O)(O)CCc1ccccc1`, the inhibition was “inactive”. In the case of `COc1ccc(/C=N/NC(=O)c2ccc3c(c2)OCO3)cc1`, the inhibition was “inactive”. With `COc1ccc(N2CCN(C(CNC(=O)c3ccc4c(c3)OCO4)c3ccco3)CC2)cc1` (centres undefined) the inhibition was “inactive”. In the case of `O=C(N/N=C\c1ccc(F)cc1)c1ccc(F)cc1`, the inhibition was “inactive”. For `CCCCN1/C(=C/c2cccc[n+]2C)Sc2cc(NC(C)=O)ccc21`, the inhibition was “inactive”. For `O=C(CSc1nc2ccccc2o1)c1cc2ccccc2oc1=O`, the inhibition was “inactive”. For `CC(Sc1nc2ccccc2o1)C(=O)O` (centres undefined), the inhibition was “inactive”. With `Cc1c(CC(=O)N2CCC(C(N)=O)CC2)c(=O)oc2cc3c(cc12)CCC1(CCCCC1)O3` the inhibition was “inactive”. With `O=C(/C=C/c1c(F)cccc1Cl)N1CCOCC1` the inhibition was “inactive”. In the case of `CC1CCN(C(=O)COc2ccc(Nc3ccccc3)cc2)CC1`, the inhibition was “inactive”. With `Cc1cc(N/N=C/c2ccc(F)cc2)nc(NCc2ccccc2)n1` the inhibition was “inactive”. In the case of `COc1ccc2nc(Nc3ccccc3)sc2c1`, the inhibition was “inactive”. With `CCCCNC(=S)Nc1ccc([N+](=O)[O-])cc1` the inhibition was “inactive”. In the case of `O=C(Nc1ccc(N2CCOCC2)cc1)C1CCN(S(=O)(=O)c2ccccc2F)CC1`, the inhibition was “inactive”. For `CCN(CC)S(=O)(=O)c1ccc2c(c1)c(C(=O)O)cn2C`, the inhibition was “inactive”. With `CCn1cc(C(=O)NCc2ccc3c(c2)OCO3)c(=O)c2cc(F)c(N3CCN(C(=O)c4ccco4)CC3)cc21` the inhibition was “inactive”. With `CCn1cc(C(=O)N[C@@H](C)C(=O)OC)c(=O)c2cc3c(cc21)OCO3` the inhibition was “inactive”. In the case of `O=C(c1cc2c(s1)-c1ccccc1OC2)N1CCc2ccccc2C1`, the inhibition was “inactive”. For `Nc1c(-c2ccccc2)sc2ccc3ccccc3[n+]12`, the inhibition was “inactive”. In the case of `CN(Cc1ccccc1)S(=O)(=O)c1csc(C(N)=O)c1`, the inhibition was “inactive”. With `Cc1cccc(NC(=O)c2ccccc2Br)n1` the inhibition was “inactive”. For `Cc1ccc(C(C)C)c(OCCNC(=O)c2ccccc2O)c1`, the inhibition was “inactive”. For `CN1C(=O)c2ccc(NC(=O)C3CCCCC3)cc2C1=O`, the inhibition was “inactive”. With `CC(=O)c1c(C)[nH]c(C(=O)OCC(=O)NCC(C)C)c1C` the inhibition was “inactive”. In the case of `O=C(NCCc1ccncc1)Nc1ccc(Cl)c(Cl)c1`, the inhibition was “inactive”. With `O=C(O)CCSCc1ccccc1F` the inhibition was “inactive”. With `Cc1ccc(NC(=S)NCc2cccs2)cc1` the inhibition was “inactive”. In the case of `Cc1cc2cc(CNC(=O)C(C)Oc3ccccc3)ccc2n1C` (centres undefined), the inhibition was “inactive”. With `COC(=O)c1cccc(C(=O)N2CCCC(CCC(=O)N(C)CCc3ccccn3)C2)c1` (centres undefined) the inhibition was “inactive”. For `Fc1ccc(NC(=S)NCc2ccccc2Cl)cc1`, the inhibition was “inactive”. In the case of `COc1cccc(CNc2nn[nH]n2)c1OC`, the inhibition was “inactive”. In the case of `COc1ccccc1CNC(=O)COC(=O)CCC(=O)c1cccs1`, the inhibition was “inactive”. With `Cc1cc(=O)oc2cc(OCC(=O)NC3CCCC3)ccc12` the inhibition was “inactive”. For `CSc1cccc(NC(=O)/C=C/c2ccco2)c1`, the inhibition was “inactive”. For `COc1cccc(C(=O)Nc2cccc(SC)c2)c1`, the inhibition was “inactive”. In the case of `CC(C)CCNC(=O)c1cc2c(s1)-c1ccccc1S(=O)(=O)C2`, the inhibition was “inactive”. In the case of `COC(=O)c1ccc(CSc2nc3ccccc3c(=O)n2-c2ccc(OC)c(OC)c2)o1`, the inhibition was “inactive”. For `Cc1[nH]nc2c1C1(CCC3(CC1)OCCO3)C(C#N)=C(N)O2`, the inhibition was “inactive”. In the case of `Cc1ccsc1/C=N\NC(=O)c1ccc2c(c1)OCO2`, the inhibition was 29.4% [at 18.8 µM]. For `Cc1ccc2cc(-c3noc(C4CCCO4)n3)c(=O)[nH]c2c1` (centres undefined), the inhibition was “inactive”. In the case of `Cc1[nH]c(=O)[nH]c(=O)c1S(=O)(=O)N1CCCC(C(=O)NCc2ccc3c(c2)OCO3)C1` (centres undefined), the inhibition was “inactive”. For `CCc1cccc2c(C=C(C#N)C#N)cn(CC(=O)N3CCCCCC3)c12`, the inhibition was “inactive”. In the case of `N#Cc1c(/N=C/c2cccs2)sc2c1CCCCC2`, the inhibition was “inactive”. For `Cc1nc(NC2=NCN(CCCN3CCOCC3)CN2)nc2c(C)cccc12`, the inhibition was “inactive”. In the case of `COc1cccc(NC(=O)CN(C)C(C)C(=O)Nc2ccc(S(=O)(=O)N3CCOCC3)cc2)c1` (centres undefined), the inhibition was “inactive”. With `COc1cccc(CNC(=O)C2CCN(S(=O)(=O)c3ccc(C)cc3)CC2)c1` the inhibition was “inactive”. In the case of `Nc1nc(SCC(=O)Nc2ccc3c(c2)CCC3)n[nH]1`, the inhibition was “inactive”. With `CC(C)Cc1c(O)nc(SCC(=O)Nc2ccc3c(c2)CCC3)[nH]c1=O` the inhibition was “inactive”.

Source: PubChem BioAssay AID2384 (Southern Research Specialized Biocontainment Screening …, 2010)
